Data published in PubChem BioAssay AID1117283 (Broad Institute, 2014).
Potency and affinity values are given separately. Unmarked numbers belong to inactive results.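 How the source made its calls: active means fluorescent signal decreased by at least 40%; inconclusive means no clear call, values can overlap the other calls; inactive means the rest, including activity opposite to the expected direction.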

Test: inhibition of fibronectin matrix deposition – AH1F cells, Alexa488-fibronectin fluorescence, cherry-pick, set 2, dose response (AID 1117283);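 further: AH1F fibroblasts given Alexa488-labelled fibronectin at 24 nM final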
Settings: AH1F fibroblasts, overnight; series mostly up to 35 µM; activity change, negative = inhibition: at the top concentration
With `CO[C@H]1CN(C)C(=O)c2cc(NC(=O)Nc3cc(Cl)cc(Cl)c3)ccc2OC[C@@H](C)NC[C@H]1C` the “activity change, negative = inhibition” value was 1.09%. With `CSc1ccccc1C(=O)C1CCCN(C(=O)CCc2cccnc2)C1` (configuration not stated) the “activity change, negative = inhibition” value was 0.149%. With `C[C@@H]1CN([C@@H](C)CO)C(=O)c2cc(NC(=O)CCCN(C)C)ccc2O[C@@H]1CN(C)Cc1ccc(-c2ccccc2)cc1` the “activity change, negative = inhibition” value was -1.8%. With `COc1ccccc1N(CC(=O)N(CC(C)C)CC(C)C)S(=O)(=O)c1cccs1` the “activity change, negative = inhibition” value was 2.52%. With `C[C@@H]1CN([C@H](C)CO)C(=O)c2cc(-c3ccccc3)cnc2O[C@H]1CN(C)Cc1ccccc1` the “activity change, negative = inhibition” value was 5.66%. With `O=S(=O)(c1ccccc1F)N1CC[C@@H]2[C@H](CO)Nc3ccc(-c4cccc(F)c4)cc3[C@@H]21` the “activity change, negative = inhibition” value was -7.86%. In the case of `C[C@@H]1CN([C@H](C)CO)C(=O)c2cc(NC(=O)CCCN(C)C)ccc2O[C@@H]1CN(C)Cc1ccc(-c2ccccc2)cc1`, the “activity change, negative = inhibition” value is reported as 2.6%. With `Cn1cnc(S(=O)(=O)N2CCN(c3ccccc3)CC2)c1` the “activity change, negative = inhibition” value was -6.26%. In the case of `C[C@H](O)C#Cc1ccc2c(c1)O[C@H](CN(C)C)[C@H](C)CN([C@@H](C)CO)S2(=O)=O`, the “activity change, negative = inhibition” value is reported as -8.27%. For `C[C@@H]1CN([C@H](C)CO)C(=O)c2cccc(NC(=O)Nc3ccc(C(F)(F)F)cc3)c2O[C@@H]1CN(C)C(=O)Nc1cccc2ccccc12`, the “activity change, negative = inhibition” value was -3.32%. For `CO[C@@H]1CN(C)C(=O)c2ccc(NC(=O)c3ccc(-c4ccccc4)cc3)cc2OC[C@@H](C)NC[C@@H]1C`, the “activity change, negative = inhibition” value was 2.75%. For `O=C(c1cccnc1)N1C[C@H]2[C@@H](c3ccccc31)[C@@H](CO)N2CC1CCCC1`, the “activity change, negative = inhibition” value was 4.21%. For `CN1c2ccc(-c3ccccc3)cc2[C@H]2[C@H](CCN2C(=O)CN2CCOCC2)[C@@H]1CO`, the “activity change, negative = inhibition” value was 6.7%. In the case of `C[C@H](CO)N1C[C@H](C)[C@H](CN(C)Cc2ccc(-c3ccccc3)cc2)Oc2ccc(NC(=O)CCCN(C)C)cc2C1=O`, the “activity change, negative = inhibition” value is reported as 8.61%. With `COC(=O)c1c(NC(=O)CN2CCN(c3ccccc3Cl)CC2)sc(C)c1C` the “activity change, negative = inhibition” value was 3.46%. For `CCCc1cc(C(=O)OC)c(NC(=O)CCC(=O)O)s1`, the “activity change, negative = inhibition” value was 8.2%. With `O=C(CCC(=O)c1cccs1)NCc1cccnc1` the “activity change, negative = inhibition” value was -2.53%. For `S=C(NCC1CCCO1)Nc1ccc(Cl)cc1Cl` (configuration not stated), the “activity change, negative = inhibition” value was -0.519%. In the case of `CC(C)(C)c1cc(Cl)c(O)c(NC(=S)NC(=O)c2cccnc2)c1`, the “activity change, negative = inhibition” value is reported as 3.41%. With `COC(=O)C[C@H]1CC[C@H]2[C@H](COc3ccc(NC(=O)Cc4cccs4)cc3C(=O)N2C)O1` the “activity change, negative = inhibition” value was -7.38%. With `COCC(=O)Nc1ccc2c(c1)C(=O)N(C)[C@@H]1CC[C@H](CC(=O)NCc3ccccc3Cl)O[C@H]1CO2` the “activity change, negative = inhibition” value was -3.95%. With `COc1cccc(CNC(=O)CCc2nnc3ccc(NCCCN4CCCC4=O)nn23)c1` the “activity change, negative = inhibition” value was 0.665%. In the case of `O=C(OCC(O)C(O)COC(=O)c1ccccc1)c1ccccc1` (configuration not stated), the “activity change, negative = inhibition” value is reported as -5.12%. For `Cc1cc(C)c(S(=O)(=O)Nn2cnnc2)c(C)c1`, the “activity change, negative = inhibition” value was -9.22%. With `COC(=O)C[C@@H]1CC[C@H]2[C@H](COc3ccc(NC(=O)Cc4cccs4)cc3C(=O)N2C)O1` the “activity change, negative = inhibition” value was -4.43% [at 30 µM]. For `N#C[C@H]1[C@@H](c2ccccc2C2=CCCCC2)[C@H](CO)N1S(=O)(=O)c1ccccc1`, the “activity change, negative = inhibition” value was 3.14% [at 30 µM]. With `C[C@H](CO)N1C[C@H](C)[C@@H](CN(C)Cc2ccc(-c3ccccc3)cc2)Oc2ccc(NC(=O)C3CCCCC3)cc2C1=O` the “activity change, negative = inhibition” value was -7.32%. In the case of `C[C@@H]1CN([C@@H](C)CO)C(=O)c2cc(NC(=O)C3CCCCC3)ccc2O[C@H]1CN(C)Cc1ccc(-c2ccccc2)cc1`, the “activity change, negative = inhibition” value is reported as 3.11%. In the case of `CCc1nc2c(OCCc3cccc(OC)c3)cccn2c1N(C)C(=O)c1ccc(C)cc1`, the “activity change, negative = inhibition” value is reported as 0.686%. For `N#C[C@H]1[C@@H](c2ccccc2C2=CCCCC2)[C@@H](CO)N1S(=O)(=O)c1ccccc1`, the “activity change, negative = inhibition” value was 2.55%. For `COC(=O)C[C@@H]1CC[C@@H]2[C@H](COc3ccc(NC(=O)Cc4cccs4)cc3C(=O)N2C)O1`, the “activity change, negative = inhibition” value was 7.5%. In the case of `O=C(c1cccnc1)N1C[C@@H]2[C@H](c3ccccc31)[C@@H](CO)N2CC1CCCC1`, the “activity change, negative = inhibition” value is reported as -3.72%. For `CO[C@H]1CN(C)C(=O)c2cc(NC(=O)Nc3ccc(Cl)c(Cl)c3)ccc2OC[C@H](C)NC[C@@H]1C`, the “activity change, negative = inhibition” value was -8.06%. For `C[C@H](CO)N1C[C@H](C)[C@@H](CN(C)C(=O)c2cccc(F)c2)Oc2ncc(-c3ccccc3)cc2C1=O`, the “activity change, negative = inhibition” value was 7.51%. For `O=S(=O)(c1cccc(F)c1)N1CC[C@H]2[C@H](CO)Nc3ccc(-c4cccc(F)c4)cc3[C@H]21`, the “activity change, negative = inhibition” value was -8.58%. For `C[C@H](CO)N1C[C@H](C)[C@H](CN(C)C(=O)Nc2cccc3ccccc23)Oc2c(NC(=O)Nc3ccc(C(F)(F)F)cc3)cccc2C1=O`, the “activity change, negative = inhibition” value was 8.48%. In the case of `O=C(Nc1nc(-c2ccncc2)cs1)C1COc2ccccc2O1` (configuration not stated), the “activity change, negative = inhibition” value is reported as 3.61%.
